Screening data as filed in PubChem.
Only some compounds are listed: those with a hit (about 12% of all), similar ones and a draw of the others.
BAZ2B inh: BAZ2B (human) inhibition; Q9UIF8; AlphaScreen BAZ2B-H3K14Ac peptide displacement; Potency, µM (top dose mostly 114 µM), without a hit: top-dose activity change, negative = inhibition, most hits filed as inhibitors; 360,000 compounds, 4.4% hits; further: potency means the concentration at half of the fitted maximal effect; on the % scale 0 is the no-effect control and ±100 the full control effect; nearly all actives have a fitted effect of over 60% in size
Target sequence (Q9UIF8 whole entry, looked up): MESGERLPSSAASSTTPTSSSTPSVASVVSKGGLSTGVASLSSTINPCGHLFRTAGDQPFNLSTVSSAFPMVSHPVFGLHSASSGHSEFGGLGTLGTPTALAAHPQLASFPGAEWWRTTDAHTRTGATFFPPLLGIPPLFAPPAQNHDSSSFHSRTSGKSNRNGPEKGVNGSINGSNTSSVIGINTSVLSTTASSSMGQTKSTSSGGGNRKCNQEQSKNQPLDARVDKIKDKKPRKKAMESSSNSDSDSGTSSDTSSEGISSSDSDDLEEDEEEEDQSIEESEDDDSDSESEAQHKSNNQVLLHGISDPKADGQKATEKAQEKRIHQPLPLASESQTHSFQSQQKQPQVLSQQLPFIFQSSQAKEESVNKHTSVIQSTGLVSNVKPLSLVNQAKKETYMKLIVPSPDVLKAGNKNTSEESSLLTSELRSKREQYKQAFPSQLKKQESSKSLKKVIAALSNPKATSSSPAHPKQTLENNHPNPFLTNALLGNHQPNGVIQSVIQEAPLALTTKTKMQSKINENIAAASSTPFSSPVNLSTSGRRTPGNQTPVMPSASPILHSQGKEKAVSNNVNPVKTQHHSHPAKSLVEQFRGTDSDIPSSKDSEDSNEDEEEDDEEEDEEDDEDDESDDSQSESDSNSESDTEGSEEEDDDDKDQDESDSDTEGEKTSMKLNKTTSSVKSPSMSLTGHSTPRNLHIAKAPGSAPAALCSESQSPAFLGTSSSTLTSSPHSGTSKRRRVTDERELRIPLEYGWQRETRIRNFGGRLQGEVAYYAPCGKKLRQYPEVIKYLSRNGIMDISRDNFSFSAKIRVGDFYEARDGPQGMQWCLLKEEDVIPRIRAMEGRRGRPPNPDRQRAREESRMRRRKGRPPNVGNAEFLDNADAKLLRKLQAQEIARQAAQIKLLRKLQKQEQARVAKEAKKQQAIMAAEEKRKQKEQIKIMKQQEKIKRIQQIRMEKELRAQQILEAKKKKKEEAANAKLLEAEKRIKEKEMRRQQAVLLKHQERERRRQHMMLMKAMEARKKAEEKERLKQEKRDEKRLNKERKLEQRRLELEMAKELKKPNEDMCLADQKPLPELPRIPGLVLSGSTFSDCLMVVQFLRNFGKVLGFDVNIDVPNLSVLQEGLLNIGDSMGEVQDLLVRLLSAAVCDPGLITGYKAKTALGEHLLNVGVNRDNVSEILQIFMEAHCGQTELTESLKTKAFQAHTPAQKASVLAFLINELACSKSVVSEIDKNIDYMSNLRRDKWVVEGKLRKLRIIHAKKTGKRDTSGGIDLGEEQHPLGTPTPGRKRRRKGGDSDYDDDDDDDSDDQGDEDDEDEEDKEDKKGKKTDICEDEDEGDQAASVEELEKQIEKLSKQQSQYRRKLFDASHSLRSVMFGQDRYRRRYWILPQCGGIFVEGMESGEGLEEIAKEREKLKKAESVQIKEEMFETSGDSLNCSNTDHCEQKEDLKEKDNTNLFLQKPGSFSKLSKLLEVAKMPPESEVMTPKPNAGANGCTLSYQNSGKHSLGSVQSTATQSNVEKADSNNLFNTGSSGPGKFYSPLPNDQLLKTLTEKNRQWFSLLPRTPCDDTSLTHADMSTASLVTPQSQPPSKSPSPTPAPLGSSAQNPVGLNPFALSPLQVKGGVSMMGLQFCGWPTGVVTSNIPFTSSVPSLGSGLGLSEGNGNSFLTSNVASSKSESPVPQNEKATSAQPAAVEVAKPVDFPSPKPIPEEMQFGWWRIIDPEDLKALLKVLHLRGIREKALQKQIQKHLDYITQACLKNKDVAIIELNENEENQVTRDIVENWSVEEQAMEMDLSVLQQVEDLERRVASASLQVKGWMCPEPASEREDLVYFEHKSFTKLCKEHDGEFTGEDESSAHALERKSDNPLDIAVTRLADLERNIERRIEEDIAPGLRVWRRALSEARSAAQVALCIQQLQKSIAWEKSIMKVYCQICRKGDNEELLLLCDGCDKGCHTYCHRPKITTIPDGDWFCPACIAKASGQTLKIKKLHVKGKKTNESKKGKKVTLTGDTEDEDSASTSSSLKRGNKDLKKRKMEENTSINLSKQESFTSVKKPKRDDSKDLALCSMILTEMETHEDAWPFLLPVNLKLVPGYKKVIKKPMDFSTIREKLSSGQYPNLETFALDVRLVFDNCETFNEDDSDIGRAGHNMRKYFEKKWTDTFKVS
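Multi-concentration screen (max 110 uM) measuring displacement of acetylated histone H3 peptide from BAZ2B by AlphaScreen, using 50 nM protein, 50 nM peptide and 10 ug/mL streptavidin donor plus Ni-chelate acceptor beads.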
PLK1 PBD block: PLK1 (human) polo-box domain binding inhibition; Potency, µM, without a hit: max response, negative = inhibition, hits mostly inhibitors; P53350; 360,000 compounds, 2.8% hits; Plk1 PBD binding of FITC phosphopeptide, fluorescence polarization; further: potency means the concentration at half of the fitted maximal effect; series mostly up to about 57 µM; on the % scale 0 is the no-effect control and ±100 the full control effect; nearly all actives have a fitted effect of over 65% in size
JMJD2A Tudor: inhibitors of human JMJD2A Tudor domain | AlphaScreen JMJD2A-Tudor / H3K4me3 peptide binding | O75164 | Potency, µM (titrated, usually from 114 µM), for the others: at the top dose activity change, negative = inhibition, hits mostly inhibitors | 390,000 compounds, 4.4% hits | AID 504339; further: potency means the concentration at half of the fitted maximal effect; on the % scale 0 is the no-effect control and ±100 the full control effect; nearly all actives have a fitted effect of over 50% in size
G9a block: blocks human histone lysine methyltransferase G9a; G9a H3K9 monomethylation, AlphaScreen, 2 h; 350,000 compounds, 8.8% hits; Q96KQ7; Potency, µM (highest dose often 102 µM), without a hit: top-dose activity, negative = inhibition, actives largely listed as inhibitors; further: potency means the concentration at half of the fitted maximal effect; on the % scale 0 is the no-effect control and ±100 the full control effect; nearly all actives have a fitted effect of over 75% in size
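AlphaScreen detection with an anti-monomethyl H3K9 antibody quantified product after a 2 h room-temperature reaction containing 500 nM biotinylated H3K9 peptide, 20 µM SAM and 20 nM enzyme, which had been preincubated 15 min with compound.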
PI5P4Ka inh: inhibitors of human PI5P4K alpha | 330,000 compounds, 1.2% hits | max response, % | AID 652105 | PI5P4Kalpha enzyme, ADP-Glo luminescence, 60 min; hits give low values | P48426; active means max response of -50% or lower; inconclusive means between -30% and -50%; inactive means -30% or higher; further: value at the top dose of about 77 µM; on the % scale 0 is the no-effect control and ±100 the full control effect
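Reactions run in 0.038 M HEPES pH 7.4, 0.28 mM EGTA, 0.1% CHAPS and 5% DMSO, with PI5P4Kalpha, substrate, compound and 5 microM ATP final, one hour at room temperature. Readout is ADP-Glo luminescence.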
HP1b binding inh: HP1-beta chromodomain-methylated histone interaction inhibition; Potency, µM (doses to about 114 µM), without a hit: at the top dose activity change, negative = inhibition, usual class: inhibitors; P83916; AID 540317; 390,000 compounds, 0.56% hits; AlphaScreen HP1-beta / biotin-H3K9me3 peptide binding; further: potency means the concentration at half of the fitted maximal effect; nearly all actives have a fitted effect of over 70% in size
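AlphaScreen: HP1-beta (50 nM) preformed 30 min with biotin-H3(1-18)K9me3 peptide (50 nM) in PBS pH 7.4, 0.01% Tween-20. Compound added for 30 min at RT, then streptavidin donor/nickel chelate acceptor beads (10 ug/mL) for 30 min.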
* hit, by the source's call; [ ] = another dose, or the depositor's remark. Unless noted, the call rests on the fitted dose curve; in most records, active means well fitted curve in the direction sought with a large enough effect; inconclusive means small, poorly fitted or top-dose-only effect, or another doubt; inactive means no such curve, though single readings can be large; an effect the other way counts as inactive or inconclusive.

Screening CC1(c2nnnn2Cc2ccccc2)CCC(=O)N1Cc1cccs1 (centres undefined) returned PLK1 PBD block -1.4% and PI5P4Ka inh -7.3.
For CC(C)(C)C(=O)N1CCN(c2ccc(Cl)cc2[N+](=O)[O-])CC1 the results were BAZ2B inh inconclusive, PLK1 PBD block 2.2%, JMJD2A Tudor -30.0%, G9a block 2.1%[59 µM], PI5P4Ka inh -2.4 and HP1b binding inh -21.0%.
Screening Nc1sc(-c2ccccc2)cc1C(=O)NCCc1c[nH]c2ccccc12 returned PLK1 PBD block 1.4% and PI5P4Ka inh -17.3.
Screening Cc1ccc(C(=O)Oc2oc(-c3ccco3)nc2C=Nc2ccc(Cl)cc2)cc1 returned BAZ2B inh -4.1%, PLK1 PBD block 4.74µM*, JMJD2A Tudor -7.6%, G9a block 50.1µM*, PI5P4Ka inh 6.9 and HP1b binding inh 17.9%.
Cc1ccc(Nc2nnc(SCC(=O)c3ccc(O)cc3O)s2)cc1 was read as BAZ2B inh -12.8%, PLK1 PBD block -26.2%, JMJD2A Tudor -33.1%, G9a block 31.6µM*, PI5P4Ka inh -55.7* and HP1b binding inh -8.9%.
For CCN(CC)c1ccc(NC(=O)Nc2ccccc2)cc1 the results were BAZ2B inh inconclusive, PLK1 PBD block -3.1%, JMJD2A Tudor inconclusive, G9a block 8.91µM*, PI5P4Ka inh -0.1 and HP1b binding inh inconclusive.
`O=C(C1=C(O)C(=O)N(CC2CCCO2)C1c1cccc(O)c1)c1ccco1` (centres undefined) gave BAZ2B inh -1.1%, PLK1 PBD block 1.2%, JMJD2A Tudor -2.8%, G9a block 44.7µM*, PI5P4Ka inh 6.4 and HP1b binding inh 15.9%.
O=C(/C=C/c1ccccc1[N+](=O)[O-])N1CCN(c2ccccc2F)CC1 was read as BAZ2B inh inconclusive, PLK1 PBD block -1.5%, JMJD2A Tudor -29.5%, G9a block 56.2µM*, PI5P4Ka inh 5.8 and HP1b binding inh 13.7%.
For COc1cccc(C2C(C(=O)Nc3ccccc3OC)=C(C)Nc3nc(-c4ccco4)nn32)c1 (centres undefined) the results were BAZ2B inh -23.9%, JMJD2A Tudor inconclusive, G9a block 24.6%[59 µM] and HP1b binding inh -5.1%.
`CC1CCc2c(sc3nc(CN4CCOCC4)nc(N4CCc5ccccc5C4)c23)C1` (centres undefined) gave BAZ2B inh inconclusive, PLK1 PBD block 4.5%, JMJD2A Tudor inconclusive, G9a block inconclusive, PI5P4Ka inh 3.2 and HP1b binding inh -9.6%.
For COc1ccc(NC2CCCN(C(=O)CCC(=O)c3ccc(F)cc3)C2)cc1 (centres undefined) the results were BAZ2B inh 39.8µM*, PLK1 PBD block -3.4%, JMJD2A Tudor inconclusive, PI5P4Ka inh -6.1 and HP1b binding inh -33.6%.
For CCC1(c2ccccc2)NC(=O)N(CC(=O)N(C)Cc2c(F)cccc2Cl)C1=O (centres undefined) the results were BAZ2B inh -15.2%, PLK1 PBD block -0.4%, JMJD2A Tudor -5.3%, G9a block 44.7µM*, PI5P4Ka inh -8.6 and HP1b binding inh 28.7%.
For O=C(O)C(CCc1ccccc1)N1CCOCC1 (centres undefined) the results were PLK1 PBD block 5.1% and PI5P4Ka inh 1.6.
`c1ccc(-c2nccc(-c3ccco3)n2)nc1` gave BAZ2B inh 31.6µM*, PLK1 PBD block 4.0%, JMJD2A Tudor inconclusive, G9a block inconclusive, PI5P4Ka inh 0.5 and HP1b binding inh 32.2%.
CCN1C(=O)C(Cc2nc3ccccc3c(=O)n2-c2ccccc2)c2cc(Br)ccc21 (centres undefined) was read as BAZ2B inh inconclusive, JMJD2A Tudor inconclusive, G9a block inconclusive and HP1b binding inh 7.8%.
C#CCOCCOCCOCCNc1nc(N2CCN(C(=O)[C@H]([C@@H](C)CC)n3cc(CCCN=C(N)N)nn3)CC2)nc(N2CCN(C(=O)[C@H](C)n3cc(CCCN=C(N)N)nn3)CC2)n1 was read as BAZ2B inh inconclusive, PLK1 PBD block -0.7%, JMJD2A Tudor -31.2%, G9a block 39.8µM*, PI5P4Ka inh 0.4 and HP1b binding inh 18.8%.
`O=C1c2cccnc2C(Nc2ccccc2Br)N1Cc1ccco1` (centres undefined) gave BAZ2B inh -13.1%, PLK1 PBD block -18.1%, JMJD2A Tudor -20.3%, G9a block 50.1µM*, PI5P4Ka inh -1.1 and HP1b binding inh 9.4%.
For CC[C@H](C)[C@H](N)C1=N[C@H](C(=O)N[C@@H](CC(C)C)C(=O)N[C@@H](CCC(=O)O)C(=O)N[C@@H](C(=O)N[C@H]2CCCCNC(=O)[C@@H](CC(N)=O)NC(=O)[C@@H](CC(=O)O)NC(=O)[C@@H](Cc3cnc[nH]3)NC(=O)[C@@H](Cc3ccccc3)NC(=O)[C@@H]([C@@H](C)CC)NC(=O)[C@@H](CCCN)NC2=O)[C@@H](C)CC)CS1 the results were G9a block 41.8%[21.5 µM].
For O=C(CC(=O)c1ccccc1)c1ccccc1 the results were PLK1 PBD block -8.4%, JMJD2A Tudor 161.1%, G9a block -4.2%[2.33 µM], PI5P4Ka inh 17.8 and HP1b binding inh 285.3%.
O=C(CSc1nc2[nH]c(=O)cc(O)c2s1)Nc1cccc(Br)c1 was read as BAZ2B inh -4.7%, PLK1 PBD block -18.9%, JMJD2A Tudor -27.4%, G9a block -5.3%[12.7 µM], PI5P4Ka inh inconclusive and HP1b binding inh 24.4%.
Screening Cn1cc(CN2CCc3c([nH]c4ccccc34)C2C2CCCCC2)cn1 (centres undefined) returned BAZ2B inh 44.7µM*, PLK1 PBD block -7.3%, JMJD2A Tudor -16.5%[57.1 µM], G9a block 44.7µM*, PI5P4Ka inh 0.6 and HP1b binding inh 8.3%.
`Cc1cccc(N(Cc2ccccc2)C(=O)c2ccc(S(C)(=O)=O)cc2)c1` gave BAZ2B inh -16.5%, PLK1 PBD block -8.5%, JMJD2A Tudor -10.9%, G9a block inconclusive, PI5P4Ka inh 6.1 and HP1b binding inh 6.1%.
`Cc1ccc(S(=O)(=O)N2CCCCC2C(=O)Nc2nncs2)cc1` (centres undefined) gave BAZ2B inh -0.2%, PLK1 PBD block inconclusive, JMJD2A Tudor -10.2%, G9a block 39.8µM*, PI5P4Ka inh -8.8 and HP1b binding inh 32.0%.
`C=C(C)C1CC=C(C(=O)O)CC1` (centres undefined) gave G9a block -15.7%[59 µM].
`CCOC(=O)N1CCc2c(sc3c2c(=O)n(Cc2ccccc2)c(=O)n3CC(=O)Nc2ccc(C)cc2C)C1` gave BAZ2B inh -34.9%, JMJD2A Tudor -5.3%, G9a block 17.1%[59 µM] and HP1b binding inh 34.3%.
Screening O=C(CSc1ccc(-c2ccccn2)nn1)c1ccc([N+](=O)[O-])cc1 returned BAZ2B inh 8.91µM*, PLK1 PBD block -13.3%, JMJD2A Tudor inconclusive, G9a block 39.8µM*, PI5P4Ka inh -10.9 and HP1b binding inh 6.2%.
For c1ccc(C[C@H]2CN=C(Nc3ccccc3)N2CCCC2CCCC2)cc1 the results were BAZ2B inh inconclusive, PLK1 PBD block -21.2%, JMJD2A Tudor -29.6%, G9a block 44.7µM*, PI5P4Ka inh -12.6 and HP1b binding inh 25.7%.
For COc1ccc(-c2nc3ccccc3c(=O)n2Cc2ccco2)cc1COc1ccc(NC(C)=O)cc1 the results were JMJD2A Tudor -21.1%.
